Measurements published in the supplement of paper PMC11732987, “Enantioselective OTUD7B fragment discovery through chemoproteomics screening and high-throughput optimisation” (Communications Chemistry, 2025).

Legend:
Test in all cases: log2 ratio of Biotin-Ahx-Ub-VS probe labelling (fragment/DMSO); higher = less target engagement (more negative = stronger competition), active = hit call of the paper (q ≤ 0.05, log2 ratio ≤ -1)
Conditions in all cases: compound concentration: 200 uM; treatment time: 3 h
[1] = target: USP34 (UniProt Q70CQ2)
Summary of the method: (§1)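 Using Biotin-Ahx-Ub-VS at 0.5 µM final for 1 h, DUBs were labelled in HEK293T lysate (495 µg per sample) that had first been treated in triplicate with fragment at 200 µM or vehicle for 3 h. NeutrAvidin enrichment, LysC and trypsin digestion and diaPASEF LC-MS/MS followed. Spectronaut label-free quantities were global-median-normalised. Values are average log2 fragment/vehicle ratios by unpaired t-test, using proteins with ≥2 unique peptides.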

[2] = target: T1, USP36 (UniProt Q9P275)
T1 sequence (whole entry): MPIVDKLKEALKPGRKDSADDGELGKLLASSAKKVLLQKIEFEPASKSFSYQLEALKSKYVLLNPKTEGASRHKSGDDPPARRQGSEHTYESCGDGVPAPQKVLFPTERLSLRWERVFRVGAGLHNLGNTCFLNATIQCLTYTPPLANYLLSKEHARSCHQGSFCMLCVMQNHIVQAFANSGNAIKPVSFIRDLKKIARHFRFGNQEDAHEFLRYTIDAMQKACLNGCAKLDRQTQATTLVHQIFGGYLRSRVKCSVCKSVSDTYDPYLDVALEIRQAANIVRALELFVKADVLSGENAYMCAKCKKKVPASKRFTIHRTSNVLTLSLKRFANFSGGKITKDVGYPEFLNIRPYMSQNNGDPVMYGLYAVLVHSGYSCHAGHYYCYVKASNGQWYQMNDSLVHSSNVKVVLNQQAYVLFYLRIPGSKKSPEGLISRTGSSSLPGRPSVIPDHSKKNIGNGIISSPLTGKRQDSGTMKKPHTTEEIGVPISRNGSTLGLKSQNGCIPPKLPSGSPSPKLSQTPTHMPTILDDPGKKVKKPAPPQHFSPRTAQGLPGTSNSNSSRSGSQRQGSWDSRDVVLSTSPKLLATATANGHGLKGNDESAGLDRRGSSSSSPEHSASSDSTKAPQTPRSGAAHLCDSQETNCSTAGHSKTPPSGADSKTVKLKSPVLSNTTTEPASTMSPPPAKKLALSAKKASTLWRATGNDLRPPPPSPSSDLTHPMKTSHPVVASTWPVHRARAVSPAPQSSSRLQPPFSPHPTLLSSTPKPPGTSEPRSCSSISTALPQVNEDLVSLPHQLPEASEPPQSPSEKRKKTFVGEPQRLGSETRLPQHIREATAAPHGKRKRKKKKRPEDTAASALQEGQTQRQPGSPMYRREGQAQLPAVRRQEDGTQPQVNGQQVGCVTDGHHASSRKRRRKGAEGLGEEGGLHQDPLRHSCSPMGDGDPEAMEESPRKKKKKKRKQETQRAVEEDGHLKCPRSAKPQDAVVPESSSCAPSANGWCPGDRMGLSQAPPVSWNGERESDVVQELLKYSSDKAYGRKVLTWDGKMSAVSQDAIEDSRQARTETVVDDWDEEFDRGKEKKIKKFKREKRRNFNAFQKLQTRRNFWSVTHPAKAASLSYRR
Summary of the method: as §1

[3] = target: T2, USP38 (UniProt Q8NB14)
T2 sequence (whole entry): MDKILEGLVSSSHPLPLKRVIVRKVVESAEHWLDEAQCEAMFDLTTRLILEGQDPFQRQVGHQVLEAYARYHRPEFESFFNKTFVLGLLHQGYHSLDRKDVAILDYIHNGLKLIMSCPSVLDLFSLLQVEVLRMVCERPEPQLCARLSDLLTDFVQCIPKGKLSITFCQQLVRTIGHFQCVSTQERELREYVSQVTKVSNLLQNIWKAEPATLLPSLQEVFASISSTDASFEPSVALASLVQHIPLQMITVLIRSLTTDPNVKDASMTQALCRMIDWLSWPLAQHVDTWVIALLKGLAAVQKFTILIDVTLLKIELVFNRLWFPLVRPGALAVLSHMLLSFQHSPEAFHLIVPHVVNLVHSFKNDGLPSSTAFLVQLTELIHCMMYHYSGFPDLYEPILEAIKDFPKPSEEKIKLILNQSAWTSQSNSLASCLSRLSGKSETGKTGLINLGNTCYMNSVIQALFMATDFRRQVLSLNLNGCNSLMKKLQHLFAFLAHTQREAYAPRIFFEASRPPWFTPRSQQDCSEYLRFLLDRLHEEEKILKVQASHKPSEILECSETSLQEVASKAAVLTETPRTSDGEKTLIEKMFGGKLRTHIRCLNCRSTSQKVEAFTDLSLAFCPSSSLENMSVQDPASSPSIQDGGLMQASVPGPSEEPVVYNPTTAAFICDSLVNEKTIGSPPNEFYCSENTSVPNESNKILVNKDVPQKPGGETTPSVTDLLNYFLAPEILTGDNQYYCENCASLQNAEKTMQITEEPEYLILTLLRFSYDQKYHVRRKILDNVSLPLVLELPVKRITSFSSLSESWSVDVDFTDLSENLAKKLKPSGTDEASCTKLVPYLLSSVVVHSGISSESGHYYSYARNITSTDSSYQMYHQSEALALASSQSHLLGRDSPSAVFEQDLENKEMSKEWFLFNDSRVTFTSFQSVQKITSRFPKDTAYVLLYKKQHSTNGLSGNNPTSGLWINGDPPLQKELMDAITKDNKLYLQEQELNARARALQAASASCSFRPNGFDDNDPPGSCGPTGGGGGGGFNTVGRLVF
Summary of the method: as §1

[4] = target: T3, USP39 (UniProt Q53GS9)
T3 sequence (whole entry): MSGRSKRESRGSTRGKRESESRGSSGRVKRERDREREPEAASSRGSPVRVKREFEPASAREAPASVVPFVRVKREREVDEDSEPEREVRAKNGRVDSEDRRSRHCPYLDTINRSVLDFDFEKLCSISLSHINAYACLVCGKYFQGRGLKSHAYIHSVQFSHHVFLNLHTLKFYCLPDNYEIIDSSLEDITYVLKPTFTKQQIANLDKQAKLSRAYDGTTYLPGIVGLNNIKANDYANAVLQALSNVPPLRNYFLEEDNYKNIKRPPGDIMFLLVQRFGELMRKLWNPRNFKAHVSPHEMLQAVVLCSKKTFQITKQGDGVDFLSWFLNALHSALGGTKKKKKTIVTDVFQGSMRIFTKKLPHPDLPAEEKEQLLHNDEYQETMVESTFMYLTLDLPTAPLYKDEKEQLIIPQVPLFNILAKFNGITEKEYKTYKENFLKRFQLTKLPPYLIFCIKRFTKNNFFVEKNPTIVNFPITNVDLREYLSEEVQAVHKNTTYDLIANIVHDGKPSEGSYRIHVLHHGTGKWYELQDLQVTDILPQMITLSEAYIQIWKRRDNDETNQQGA
Summary of the method: as §1

[5] = target: T4, USP4 (UniProt Q13107)
T4 sequence (whole entry): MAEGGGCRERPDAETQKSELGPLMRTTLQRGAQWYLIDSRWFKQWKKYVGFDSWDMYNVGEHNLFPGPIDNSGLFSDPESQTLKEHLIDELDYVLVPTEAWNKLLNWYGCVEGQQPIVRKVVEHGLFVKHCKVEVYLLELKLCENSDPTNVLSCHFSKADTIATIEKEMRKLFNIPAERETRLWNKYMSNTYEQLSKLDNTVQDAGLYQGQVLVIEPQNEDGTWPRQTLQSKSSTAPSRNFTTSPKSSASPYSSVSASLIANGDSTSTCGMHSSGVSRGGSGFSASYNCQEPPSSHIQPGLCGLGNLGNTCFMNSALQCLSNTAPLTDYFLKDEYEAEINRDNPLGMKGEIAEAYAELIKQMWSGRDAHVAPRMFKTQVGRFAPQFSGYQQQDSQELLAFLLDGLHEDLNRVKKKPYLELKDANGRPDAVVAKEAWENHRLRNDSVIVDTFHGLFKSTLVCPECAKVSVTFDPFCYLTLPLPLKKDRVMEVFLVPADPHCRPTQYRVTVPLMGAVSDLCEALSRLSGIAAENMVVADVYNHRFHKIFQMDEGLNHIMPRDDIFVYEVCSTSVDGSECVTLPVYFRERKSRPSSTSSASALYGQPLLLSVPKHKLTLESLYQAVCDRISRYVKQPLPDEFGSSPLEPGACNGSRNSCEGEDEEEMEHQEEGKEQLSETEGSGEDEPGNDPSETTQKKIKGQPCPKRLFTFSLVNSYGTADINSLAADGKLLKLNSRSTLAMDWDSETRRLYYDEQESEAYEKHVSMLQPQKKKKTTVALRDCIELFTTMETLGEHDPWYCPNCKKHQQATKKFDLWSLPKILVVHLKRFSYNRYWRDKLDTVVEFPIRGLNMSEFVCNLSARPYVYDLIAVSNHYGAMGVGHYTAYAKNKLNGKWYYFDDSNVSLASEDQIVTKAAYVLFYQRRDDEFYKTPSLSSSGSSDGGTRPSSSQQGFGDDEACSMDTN
Summary of the method: as §1

Measured: log2 ratio of Biotin-Ahx-Ub-VS probe labelling

Sequence of USP34 (Q70CQ2 whole entry, the tested form may be a part): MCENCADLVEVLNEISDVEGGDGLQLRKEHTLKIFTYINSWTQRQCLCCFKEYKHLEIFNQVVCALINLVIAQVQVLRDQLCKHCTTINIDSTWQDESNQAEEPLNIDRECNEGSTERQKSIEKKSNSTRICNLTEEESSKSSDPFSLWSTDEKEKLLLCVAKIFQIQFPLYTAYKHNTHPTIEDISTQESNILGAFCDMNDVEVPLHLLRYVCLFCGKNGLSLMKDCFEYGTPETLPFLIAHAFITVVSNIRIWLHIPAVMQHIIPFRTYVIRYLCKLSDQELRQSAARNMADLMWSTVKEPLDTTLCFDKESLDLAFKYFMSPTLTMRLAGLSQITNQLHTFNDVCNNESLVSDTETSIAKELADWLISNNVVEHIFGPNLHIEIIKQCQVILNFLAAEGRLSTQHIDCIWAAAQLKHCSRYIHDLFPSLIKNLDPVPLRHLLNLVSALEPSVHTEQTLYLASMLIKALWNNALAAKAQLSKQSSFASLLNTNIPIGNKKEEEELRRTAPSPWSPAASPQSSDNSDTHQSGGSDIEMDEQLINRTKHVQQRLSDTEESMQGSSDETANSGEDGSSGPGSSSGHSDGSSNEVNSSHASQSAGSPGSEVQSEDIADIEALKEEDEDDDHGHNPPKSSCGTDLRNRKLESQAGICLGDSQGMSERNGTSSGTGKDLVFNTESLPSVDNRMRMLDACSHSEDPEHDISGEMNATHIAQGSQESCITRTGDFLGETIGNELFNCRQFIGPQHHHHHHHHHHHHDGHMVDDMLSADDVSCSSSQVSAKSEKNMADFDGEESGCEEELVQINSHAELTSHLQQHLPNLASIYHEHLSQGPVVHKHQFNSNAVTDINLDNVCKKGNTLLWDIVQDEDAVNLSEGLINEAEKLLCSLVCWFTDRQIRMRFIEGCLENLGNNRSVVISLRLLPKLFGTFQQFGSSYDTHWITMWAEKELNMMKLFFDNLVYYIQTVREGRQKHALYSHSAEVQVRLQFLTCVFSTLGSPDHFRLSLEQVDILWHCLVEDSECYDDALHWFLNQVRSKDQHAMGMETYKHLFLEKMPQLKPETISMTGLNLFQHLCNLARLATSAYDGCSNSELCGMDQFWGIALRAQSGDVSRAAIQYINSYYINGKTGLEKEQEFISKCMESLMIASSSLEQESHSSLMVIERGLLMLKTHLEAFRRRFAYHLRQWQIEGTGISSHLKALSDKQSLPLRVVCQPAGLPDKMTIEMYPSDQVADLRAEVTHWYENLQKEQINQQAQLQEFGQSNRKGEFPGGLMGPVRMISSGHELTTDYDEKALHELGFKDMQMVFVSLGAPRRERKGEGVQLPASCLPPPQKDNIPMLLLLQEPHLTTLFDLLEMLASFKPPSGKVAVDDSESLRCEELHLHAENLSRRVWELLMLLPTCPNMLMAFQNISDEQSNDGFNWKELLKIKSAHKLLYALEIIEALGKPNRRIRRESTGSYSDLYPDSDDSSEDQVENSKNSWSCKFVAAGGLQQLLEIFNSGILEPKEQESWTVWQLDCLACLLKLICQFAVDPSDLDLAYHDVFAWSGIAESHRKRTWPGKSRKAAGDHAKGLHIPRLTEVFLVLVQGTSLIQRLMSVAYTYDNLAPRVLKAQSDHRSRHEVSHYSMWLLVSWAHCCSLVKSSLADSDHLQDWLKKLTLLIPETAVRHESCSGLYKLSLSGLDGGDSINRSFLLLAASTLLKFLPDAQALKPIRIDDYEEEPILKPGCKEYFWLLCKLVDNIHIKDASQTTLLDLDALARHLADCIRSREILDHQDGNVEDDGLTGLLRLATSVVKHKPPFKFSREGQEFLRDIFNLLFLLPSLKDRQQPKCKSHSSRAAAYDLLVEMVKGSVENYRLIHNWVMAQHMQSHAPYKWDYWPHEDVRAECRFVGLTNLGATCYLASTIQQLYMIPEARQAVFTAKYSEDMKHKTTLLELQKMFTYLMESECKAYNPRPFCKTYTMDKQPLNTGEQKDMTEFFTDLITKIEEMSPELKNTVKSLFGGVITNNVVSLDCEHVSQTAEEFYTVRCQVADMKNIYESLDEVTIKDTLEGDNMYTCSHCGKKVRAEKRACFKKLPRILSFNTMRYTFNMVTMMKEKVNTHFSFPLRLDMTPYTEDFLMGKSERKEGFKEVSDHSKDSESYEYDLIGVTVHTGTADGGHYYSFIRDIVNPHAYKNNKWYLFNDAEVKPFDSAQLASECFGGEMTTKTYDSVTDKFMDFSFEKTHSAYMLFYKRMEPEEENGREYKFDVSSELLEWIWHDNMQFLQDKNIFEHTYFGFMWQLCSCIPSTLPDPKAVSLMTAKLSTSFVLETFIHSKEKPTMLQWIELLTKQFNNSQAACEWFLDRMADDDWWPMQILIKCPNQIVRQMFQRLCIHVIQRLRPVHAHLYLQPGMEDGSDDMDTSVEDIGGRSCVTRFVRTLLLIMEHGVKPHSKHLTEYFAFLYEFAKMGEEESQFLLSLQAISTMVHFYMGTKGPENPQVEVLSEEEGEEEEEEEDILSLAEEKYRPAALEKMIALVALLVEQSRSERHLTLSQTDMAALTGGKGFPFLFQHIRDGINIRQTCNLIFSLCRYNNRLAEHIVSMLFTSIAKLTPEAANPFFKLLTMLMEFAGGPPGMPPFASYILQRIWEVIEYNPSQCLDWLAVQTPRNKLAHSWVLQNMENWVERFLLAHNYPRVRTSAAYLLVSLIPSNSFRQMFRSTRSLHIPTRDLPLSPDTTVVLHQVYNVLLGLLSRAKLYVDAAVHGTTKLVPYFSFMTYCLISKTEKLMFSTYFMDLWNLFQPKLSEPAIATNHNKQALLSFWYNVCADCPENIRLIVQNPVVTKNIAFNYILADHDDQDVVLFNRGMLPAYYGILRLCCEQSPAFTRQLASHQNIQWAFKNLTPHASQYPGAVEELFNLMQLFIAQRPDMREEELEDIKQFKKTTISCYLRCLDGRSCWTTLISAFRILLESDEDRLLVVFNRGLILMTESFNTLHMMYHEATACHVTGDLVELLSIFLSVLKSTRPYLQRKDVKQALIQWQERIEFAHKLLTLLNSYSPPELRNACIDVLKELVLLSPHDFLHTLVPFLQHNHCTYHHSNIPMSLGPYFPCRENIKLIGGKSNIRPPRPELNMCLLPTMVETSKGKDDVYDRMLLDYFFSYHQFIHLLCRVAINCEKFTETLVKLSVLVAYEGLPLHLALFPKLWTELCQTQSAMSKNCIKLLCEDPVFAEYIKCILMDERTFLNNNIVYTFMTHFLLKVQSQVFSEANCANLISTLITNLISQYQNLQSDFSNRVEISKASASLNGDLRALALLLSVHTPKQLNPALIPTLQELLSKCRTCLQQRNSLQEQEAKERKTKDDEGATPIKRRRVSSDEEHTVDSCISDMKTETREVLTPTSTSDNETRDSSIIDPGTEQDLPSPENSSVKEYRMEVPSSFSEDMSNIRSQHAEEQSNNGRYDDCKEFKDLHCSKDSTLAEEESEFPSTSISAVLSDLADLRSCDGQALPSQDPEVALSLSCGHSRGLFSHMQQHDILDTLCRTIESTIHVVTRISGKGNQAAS

NS(=O)(=O)c1ccc(Cl)c(NC(=O)CCl)c1
inactive: [1] -0.381 | [2] -0.132 | [3] 0.0479 | [4] 0.175 | [5] -0.198
